Measured potencies and affinities stand elsewhere. Calls of active or inactive are those of the source.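 How the source made its calls: active means absorbance falls by 30% or more versus neutral controls, with a potency fitted within twice the top valid dose; inconclusive means no clear call, values can overlap the other calls; inactive means change opposite to expected direction, plus the rest.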

The source of these data is PubChem BioAssay AID602350 (Broad Institute, 2012).

The test deals with Protein disulfide-isomerase (Homo sapiens) (UniProt P07237). Kind of test: inhibition of PDI-driven insulin aggregation – biochemical, turbidity, absorbance, cherry-picked samples, dose response (AID 602350).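 Further: 0% = neutral controls and -100% = rutin hydrate positive control wells.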 The settings on record: recombinant PDI insulin aggregation, absorbance 650 nm, 90 min; series mostly up to 19.5 µM; activity change, negative = inhibition: at the top concentration.
Chain of Protein disulfide-isomerase (Homo sapiens) (P07237 whole entry, looked up): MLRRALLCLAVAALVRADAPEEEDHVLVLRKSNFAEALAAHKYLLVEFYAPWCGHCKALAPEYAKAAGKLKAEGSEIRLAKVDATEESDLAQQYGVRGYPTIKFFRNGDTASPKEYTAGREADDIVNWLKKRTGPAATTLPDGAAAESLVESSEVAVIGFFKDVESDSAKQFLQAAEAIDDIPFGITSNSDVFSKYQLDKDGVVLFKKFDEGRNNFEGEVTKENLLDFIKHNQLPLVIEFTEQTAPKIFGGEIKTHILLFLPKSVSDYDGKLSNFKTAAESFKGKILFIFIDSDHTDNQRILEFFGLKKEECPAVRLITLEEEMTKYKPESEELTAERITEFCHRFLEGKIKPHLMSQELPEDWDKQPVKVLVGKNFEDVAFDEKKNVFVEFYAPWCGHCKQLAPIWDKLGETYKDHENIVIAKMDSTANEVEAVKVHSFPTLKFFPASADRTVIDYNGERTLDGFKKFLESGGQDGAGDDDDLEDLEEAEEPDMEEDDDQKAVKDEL
As to `COc1cc2c(cc1OC)C1C(C(=O)Nc3ccccc3N3CCN(C)CC3)c3ccccc3C(=O)N1CC2` (centres undefined), the “activity change, negative = inhibition” value was -4.54% (inactive).
In the case of `Cc1cc(C)cc(OCC(=O)Nc2ccccc2C(=O)N2CCOCC2)c1` it was 16% (inactive); in that of `O=C(N/N=C/c1cccc([N+](=O)[O-])c1)c1cnccn1`, 21.7% (inactive).
For `O=C(NC1CCCCC1)C1CCN(S(=O)(=O)c2cccs2)CC1`, the “activity change, negative = inhibition” value is -1.28% (inactive).
With `CCN1CCN(Cc2ccc(NC(=O)c3cc(NC(=O)c4cc(-c5ccc(OC)cc5)n[nH]4)cc(OC)c3)cc2C(F)(F)F)CC1`, the “activity change, negative = inhibition” value is -3.51% (inactive).
On to `CCCCNC(=O)CCn1c(=O)c2ccccc2n(CC(=O)Nc2ccccc2OCC)c1=O`, for which the “activity change, negative = inhibition” value is 13% (inactive).
With `COc1ccc(OC)c2[nH]c(=O)c(CCNC(=O)C(=O)c3c(C)[nH]c4ccccc34)cc12`, the “activity change, negative = inhibition” value is 3.8% (inactive).
Next, `Cc1ccc(CN(c2ccc(C(=O)NCc3ccccn3)cc2)S(C)(=O)=O)cc1`: -11.6% (inactive).
Consider `O=C(O)c1ccccc1Cc1ccc(F)c2ccccc12`, for which the “activity change, negative = inhibition” value was 15.1% (inactive).
As to `CC1(C)CC[C@]2(C(=O)O)CC[C@]3(C)C(=CC[C@@H]4[C@@]5(C)CC[C@H](O[C@@H]6O[C@H](C(=O)O)[C@@H](O)[C@H](O[C@@H]7OC[C@H](O)[C@H](O)[C@H]7O)[C@H]6O)C(C)(C)[C@@H]5CC[C@]43C)[C@@H]2C1`, the “activity change, negative = inhibition” value is 6.7% (inactive).
Next, `O=C(NCCN1CCOCC1)c1cccnc1SCc1ccccc1Cl`: 3.56% (inactive).
On to `CCOC(=O)c1c(CN2CCN(C)CC2)n(-c2ccccc2)c2cc(Br)c(O)cc12`, for which the “activity change, negative = inhibition” value is -11.8% (inactive).
Next, `CCCCN(C(=O)C1=CC=CN2CCS(=O)(=O)N=C12)c1ccccc1`: 0.388% (inactive).
Next, `COc1ccccc1NS(=O)(=O)c1cccc(C(=O)NCC2(N(C)C)CCCCC2)c1`: 5.43% (inactive).
For the compound `CCOc1ccc(NC(=O)CCc2nnc3ccc(N4CCN(C)CC4)nn23)cc1`, the “activity change, negative = inhibition” value was 6.03% (inactive).
In the case of `CN(C)CCCN(C(=O)c1ccc(S(=O)(=O)N2CCCc3ccccc32)cc1)c1nc2ccc(F)cc2s1` it was -10.6% (inactive); in that of `Cc1ccc2c(c1)Oc1ccc(NC(=O)CCl)cc1C(=O)N2`, -0.545% (inactive).
Next, `CC1CCCN(c2cc3c(cc2[N+](=O)[O-])C(=O)N(c2ccccc2)C3=O)C1` (centres undefined): 1.27% (inactive); `CCCCC(=O)OC1CCC2C3CCc4cc(O)ccc4C3CCC12C` (centres undefined): -0.743% (inactive).
In the case of `COc1cccc(-n2ccnc2SCC(=O)Nc2cc(OC)ccc2OC)c1` it was 6.09% (inactive).
In the case of `CCOC(=O)c1c(-c2ccccc2)oc2cc(Br)c(O)cc12`, the “activity change, negative = inhibition” value was -1.18% (inactive).
In the case of `C[C@@H](C(=O)NCc1ccccc1)N1C(=O)C2CC=CCC2C1=O` (some centres undefined) it was -0.93% (inactive); in that of `O=C(Cn1nnc2ccccc21)OCC(=O)c1ccccc1`, 13.7% (inactive).
In the case of `CCOC(=O)c1c(CN2CCOCC2)n(-c2ccccc2)c2cc(Br)c(OC)cc12` it was 2.98% (inactive); in that of `CN(C)CCN(C(=O)c1ccc(S(=O)(=O)N2CCc3ccccc32)cc1)c1nc2ccc(F)cc2s1`, -1.71% (inactive); in that of `CSc1cccc(NC(=O)CN(C)S(=O)(=O)c2ccc(F)cc2)c1`, -0.96% (inactive).
Next, `Cc1cc(=O)c(C(=O)Nc2cccc(C(=O)NC3CC3)c2)nn1-c1ccccc1`: 21.8% (inactive); `C[C@H](CO)N1C[C@H](C)[C@H](CN(C)Cc2ccc(Oc3ccccc3)cc2)Oc2c(NS(C)(=O)=O)cccc2C1=O`: -27% (inactive); `Cc1ccc(S(=O)(=O)N(C)c2ccc(OC(=O)COc3ccccc3)cc2)cc1`: -1.41% (inactive).
On to `CCCc1cc(=O)[nH]c(SCCOc2ccc(OCC)cc2)n1`, for which the “activity change, negative = inhibition” value is 7.02% (inactive).
For `O=S(=O)(c1cc(F)ccc1F)N1CCN(c2ncccn2)CC1`, the “activity change, negative = inhibition” value is 0.899% (inactive).
As for `COc1ccc(C(=O)c2c(C)c3cc(C)ccc3n2CC(O)CN2CCOCC2)cc1` (centres undefined), the “activity change, negative = inhibition” value was -5.21% (inactive).
Turning to `CNc1ncnc2c1ncn2[C@H]1CN(Cc2cccc3ccccc23)C[C@@H](CO)O1`, the “activity change, negative = inhibition” value was -2.87% (inactive).
In the case of `COc1cc(C(=O)N2CCN(C/C=C/c3ccccc3)CC2)cc(OC)c1OC` it was 21.3% (inactive); in that of `Cc1ccc(C(=O)NCCN2C3=NC[C@H](Cc4ccc(O)cc4)N3C[C@H]2Cc2ccc(O)cc2)cc1Br`, -2.61% (inactive).
In the case of `S=C(NCCN1CCOCC1)Nc1ccc(Br)cc1` it was 0.916% (inactive).
As for `CN(c1ccccc1)S(=O)(=O)c1cc(C(=O)N2CCN(c3ncccn3)CC2)ccc1Cl`, the “activity change, negative = inhibition” value was 10.7% (inactive).
Turning to `CCOC(=O)c1ccc2c(c1)nc(SCC(=O)N1CCCCC1)n2CC`, the “activity change, negative = inhibition” value was -0.18% (inactive).
With `CC(=O)c1cc(-c2ccccc2)n(CC(=O)Nc2cccc(C)c2)c1C`, the “activity change, negative = inhibition” value was 16.4% (inactive).
